PubChem BioAssay AID1159580 (chemical genetic matrix, 2015)
Values joined by “and” are separate entries in the source; they are usually repeats but may differ in a detail not shown here. Equal values may be shown once. The whole screen tested about 5,500 compounds, of which about 2,000 (36%) were called active. Not shown: some 18% with an inconclusive outcome. Cut-off read from the data, not from the text of the source: active = normalized growth mostly below about 0.91 (no sharp cut-off); inconclusive = no clear call, values can overlap the other calls; inactive = mostly above about 0.92. This is one part of the list.

Assay: chemical genetic growth profiling, strain panel (AID 1159580);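 note: tested at 20 µM; growth read once vehicle control cultures reached saturation at 30 °C; 1 = growth at the plate median or of vehicle wells; lower values mean less growth of the strain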
Details: S. cerevisiae deletion strains, growth OD

Measured: normalized growth

CC[C@@H](CO)NC(=O)[C@@H]1C=C2c3cccc4[nH]cc(c34)C[C@H]2N(C)C1
inactive: locus YAL013W, strain DEP1, active compounds read low 0.989 | locus YAL021C, strain ccr4, active compounds read low 1 | locus YAL026C, strain drs2, active compounds read low 0.996 | locus YAL030W, strain snc1, active compounds read low 0.997 | locus YBL061C, strain skt5, active compounds read low 0.999 | locus YBR009C, strain hhf1, active compounds read low 0.992 | locus YBR021W, strain FUR4, active compounds read low 1 | locus YBR023C, strain chs3, active compounds read low 0.997 | locus YBR171W, strain sec66, active compounds read low 0.998 | locus YBR229C, strain ROT2, active compounds read low 0.99 | locus YBR231C, strain swc5, active compounds read low 0.988 | locus YBR279W, strain paf1, active compounds read low 0.996 | locus YCL011C, strain gbp2, active compounds read low 1 | locus YCL016C, strain dcc1, active compounds read low 0.994 | locus YCL029C, strain bik1, active compounds read low 0.984 | locus YCL069W, strain vba3, active compounds read low 1 | locus YCR088W, strain abp1, active compounds read low 0.998 | locus YDL005C, strain med2, active compounds read low 1 | locus YDL035C, strain GPR1, active compounds read low 1 | locus YDL040C, strain nat1, active compounds read low 0.997 | locus YDL074C, strain BRE1, active compounds read low 1.02 | locus YDL101C, strain DUN1, active compounds read low 0.993 | locus YDL134C, strain PPH21, active compounds read low 0.98 | locus YDL185W, strain tfp1, active compounds read low 0.981 | locus YDL192W, strain arf1, active compounds read low 0.988 | locus YDR001C, strain nth1, active compounds read low 0.998 | locus YDR069C, strain doa4, active compounds read low 0.995 | locus YDR101C, strain arx1, active compounds read low 0.995 | locus YDR137W, strain rgp1, active compounds read low 0.995 | locus YDR150W, strain NUM1, active compounds read low 1 | locus YDR159W, strain sac3, active compounds read low 0.992 | locus YDR162C, strain NBP2, active compounds read low 1.02 | locus YDR195W, strain ref2 0.942 | locus YDR297W, strain sur2, active compounds read low 0.994 | locus YDR318W, strain mcm21, active compounds read low 0.982 | locus YDR334W, strain swr1, active compounds read low 1 | locus YDR335W, strain msn5, active compounds read low 0.999 | locus YDR388W, active compounds read low 0.99 | locus YDR392W, strain spt3, active compounds read low 0.995 | locus YDR502C, strain sam2, active compounds read low 1 | locus YEL003W, strain gim4, active compounds read low 0.998 | locus YEL037C, strain rad23, active compounds read low 1 | locus YEL061C, strain CIN8 (second series), active compounds read low 1 | locus YEL061C, strain CIN8, active compounds read low 0.998 | locus YER015W, strain faa2, active compounds read low 0.99 | locus YER016W, strain bim1, active compounds read low 0.993 | locus YER110C, active compounds read low 0.977 | locus YER111C, strain swi4, active compounds read low 1 | locus YER155C, strain BEM2 (second series), active compounds read low 0.961 | locus YER155C, strain BEM2, active compounds read low 1 | locus YER167W, strain BCK2, active compounds read low 0.974 | locus YFR010W, strain ubp6, active compounds read low 0.985 | locus YGL078C, strain dbp3, active compounds read low 0.998 | locus YGL086W, strain mad1, active compounds read low 0.959 | locus YGL167C, strain pmr1, active compounds read low 1.01 | locus YGL173C, strain kem1, active compounds read low 0.995 | locus YGL227W, strain vid30, active compounds read low 0.991 | locus YGL240W, strain doc1, active compounds read low 0.981 | locus YGL248W, strain PDE1, active compounds read low 0.986 | locus YGL253W, strain hxk2, active compounds read low 1.01 | locus YGR078C, strain PAC10, active compounds read low 0.994 | locus YGR135W, strain pre9, active compounds read low 0.958 | locus YGR229C, strain SMI1, active compounds read low 0.961 | locus YGR252W, strain gcn5, active compounds read low 0.949 | locus YHR013C, strain ard1, active compounds read low 1.02 | locus YHR027C, strain rpn1, active compounds read low 1 | locus YHR030C, strain SLT2, active compounds read low 0.99 and 1.07 | locus YHR079C, strain IRE1 (second series), active compounds read low 0.991 | locus YHR079C, strain IRE1, active compounds read low 1.07 | locus YHR094C, strain hxt1, active compounds read low 0.985 | locus YHR129C, strain ARP1, active compounds read low 0.989 | locus YHR142W, strain chs7, active compounds read low 1.01 | locus YHR200W, strain rpn10, active compounds read low 0.978 | locus YIL066C, strain RNR3, active compounds read low 0.983 | locus YIL073C, strain SPO22, active compounds read low 0.945 | locus YIL125W, strain kgd1, active compounds read low 0.998 | locus YIR030C, strain dcg1, active compounds read low 0.991 | locus YJL092W, strain hpr5, active compounds read low 0.995 | locus YJL095W, strain BCK1 (second series), active compounds read low 0.995 | locus YJL095W, strain BCK1, active compounds read low 0.981 and 1.04 | locus YJL115W, strain asf1, active compounds read low 0.995 | locus YJL129C, strain trk1, active compounds read low 0.999 | locus YJL134W, strain LCB3, active compounds read low 0.992 | locus YJL154C, strain vps35, active compounds read low 0.998 | locus YJL164C, strain tpk1, active compounds read low 0.991 | locus YJL166W, strain qcr8, active compounds read low 0.947 | locus YJL168C, strain set2, active compounds read low 0.984 | locus YJL187C, strain SWE1 (second series), active compounds read low 0.996 | locus YJR043C, strain POL32, active compounds read low 0.975 | locus YJR066W, strain TOR1, active compounds read low 0.999 | locus YJR075W, strain HOC1, active compounds read low 1.02
